# Source: PubChem BioAssay (NCATS)
# Records with an inconclusive call do not appear. Where a call stands in place of a potency, no number is given. Calls of active or inactive are those of the source. Unless noted, the call rests on the fitted dose curve.
# Experiments:
# [1] = molecular target: Peroxisome proliferator-activated receptor delta (Homo sapiens) (UniProt Q03181); assay: qHTS assay for small molecule agonists of peroxisome proliferator-activated receptor delta signaling (AID 588534)
# In short: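 EC50 and efficacy values derive from Hill fits of a concentration series in a beta-lactamase reporter cell assay. Exposure is 18 hrs at 37 C, with CCF4 fluorescence as the readout.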
# [2] = qHTS for Inhibitors of the Functional Ribonucleoprotein Complex (vRNP) of Lassa (LASV) Arenavirus: LASV Primary Screen - GLuc reporter signal (AID 1347082; calls by dose curve; tested in HEK293 reporter line; further: nearly all actives have a fitted effect of over 60% in size)
# [3] = qHTS for Inhibitors of the Functional Ribonucleoprotein Complex (vRNP) of Lassa (LASV) Arenavirus: Viability assay - alamar blue signal for LASV Primary Screen (AID 1347083; calls by dose curve; tested in HEK293 reporter line; further: nearly all actives have a fitted effect of over 80% in size)
# [4] = qHTS for Inhibitors of the Functional Ribonucleoprotein Complex (vRNP) of Lymphocytic Choriomeningitis Arenaviruses (LCMV): Viability assay - alamar blue signal for LCMV Primary Screen (AID 1347085; calls by dose curve; tested in HEK293 reporter line; further: nearly all actives have a fitted effect of over 80% in size)
# [5] = molecular target: Nucleoprotein (Lymphocytic choriomeningitis virus (strain Armstrong)) (UniProt P09992); assay: qHTS for Inhibitors of the Functional Ribonucleoprotein Complex (vRNP) of Lymphocytic Choriomeningitis Arenaviruses (LCMV): LCMV Primary Screen - GLuc reporter signal (AID 1347086); further: nearly all actives have a fitted effect of over 70% in size
# [6] = qHTS profiling for inhibitors of Plasmodium falciparum (3D7) proliferation (AID 743322);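 further: infected erythrocytes exposed to compound for 72 h before lysis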; settings: P. falciparum 3D7 proliferation; at 28.7 µM (top of the series)
# In short: (§1)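 Parasite DNA was quantified by SYBR Green I fluorescence (ex 485, em 535 nm) after overnight lysis in saponin/Triton buffer at room temperature. Cultures at 0.3% parasitemia and 2.5% hematocrit were first exposed to compound for 72 h at 37 C; signals were normalised to artemisinin (0.29 uM) and vehicle wells.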
# [7] = qHTS profiling for inhibitors of Plasmodium falciparum (DD2) proliferation (AID 743323; call rule not given here); settings: lower = more inhibition; at 28.7 µM (top of the series)
# In short: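 Parasite DNA quantified by SYBR Green fluorescence (ex 485, em 535 nm) after saponin/Triton lysis and overnight dark incubation. Cultures: 0.3% parasitemia, 2.5% hematocrit, 72 h, 37 C; data scaled between DMSO and 0.29 uM artemisinin.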
# [8] = qHTS profiling for inhibitors of Plasmodium falciparum (HB3) proliferation (AID 743324; active means well fitted curve in the direction sought with a large enough effect; inactive means no such curve, though single readings can be large or run the other way); settings: Plasmodium falciparum HB3 blood-stage proliferation; at 28.7 µM (top of the series)
# In short: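 SYBR Green fluorescence (485 ex/535 em) of lysed cultures, incubated overnight at room temperature in the dark, quantifies parasite DNA. Infected erythrocytes at 0.3% parasitemia and 2.5% hematocrit were exposed 72 h; values normalized to DMSO and 0.29 uM artemisinin controls.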
# [9] = qHTS profiling of the MIPE4 collection as inhibitors of Plasmodium falciparum (3D7) proliferation (AID 743344; call rule not given here); settings: P. falciparum 3D7 in erythrocytes, SYBR Green DNA fluorescence, 72 h; at 28.5 µM (top of the series) unless noted
# In short: as §1
# [10] = qHTS profiling of the MIPE4 collection as inhibitors of Plasmodium falciparum (DD2) proliferation (AID 743345; call rule not given here); settings: P. falciparum Dd2 in erythrocytes, SYBR Green DNA, 72 h; at 28.5 µM (top of the series) unless noted
# In short: as §1
# [11] = qHTS profiling of the MIPE4 collection as inhibitors of Plasmodium falciparum (DD2) proliferation (Rep 2) (AID 743346; call rule not given here); settings: P. falciparum Dd2 in erythrocytes, SYBR Green DNA, 72 h; at 28.5 µM (top of the series) unless noted
# In short: as §1
# [12] = qHTS profiling of the MIPE4 collection as inhibitors of Plasmodium falciparum (HB3) proliferation (AID 743347; call rule not given here); settings: P. falciparum HB3 in erythrocytes, SYBR Green DNA, 72 h; at 28.5 µM (top of the series) unless noted
# In short: as §1
# Chain of Peroxisome proliferator-activated receptor delta (Homo sapiens) (Q03181 whole entry, looked up): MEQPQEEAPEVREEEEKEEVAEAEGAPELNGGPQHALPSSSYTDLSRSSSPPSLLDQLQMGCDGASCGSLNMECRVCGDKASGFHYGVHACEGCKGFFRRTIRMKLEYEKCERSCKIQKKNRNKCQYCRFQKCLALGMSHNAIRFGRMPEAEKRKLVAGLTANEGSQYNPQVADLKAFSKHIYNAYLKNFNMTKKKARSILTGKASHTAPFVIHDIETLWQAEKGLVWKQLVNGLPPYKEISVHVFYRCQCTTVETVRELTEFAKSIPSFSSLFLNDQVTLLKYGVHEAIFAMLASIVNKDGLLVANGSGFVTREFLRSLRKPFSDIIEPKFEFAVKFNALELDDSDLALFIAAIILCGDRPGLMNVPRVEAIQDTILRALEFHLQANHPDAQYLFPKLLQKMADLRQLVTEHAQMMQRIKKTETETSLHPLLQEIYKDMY
# Chain of Nucleoprotein (Lymphocytic choriomeningitis virus (strain Armstrong)) (P09992 whole entry, looked up): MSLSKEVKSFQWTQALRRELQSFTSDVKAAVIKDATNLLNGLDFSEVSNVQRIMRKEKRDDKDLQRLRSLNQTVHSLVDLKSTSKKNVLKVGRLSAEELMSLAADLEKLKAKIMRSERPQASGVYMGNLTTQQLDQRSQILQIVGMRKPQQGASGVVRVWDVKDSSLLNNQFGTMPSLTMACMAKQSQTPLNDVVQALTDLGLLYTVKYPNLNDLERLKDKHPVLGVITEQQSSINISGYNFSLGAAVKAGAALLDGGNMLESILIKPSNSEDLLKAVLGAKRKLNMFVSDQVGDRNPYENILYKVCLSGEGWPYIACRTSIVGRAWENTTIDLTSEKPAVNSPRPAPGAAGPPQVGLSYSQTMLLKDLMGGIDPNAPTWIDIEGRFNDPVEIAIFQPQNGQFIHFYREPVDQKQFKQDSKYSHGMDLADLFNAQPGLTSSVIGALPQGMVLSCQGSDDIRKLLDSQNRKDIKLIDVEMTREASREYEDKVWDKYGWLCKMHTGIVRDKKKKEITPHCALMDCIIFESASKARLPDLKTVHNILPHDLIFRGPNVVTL
smiles,measurement,setting,value
COC(=O)CCCC(=O)OC,Potency,[1],inactive
same,Potency,[2],inactive
same,Potency,[3],inactive
same,Potency,[4],inactive
same,Potency,[5],inactive
CCCCCCCCCCCCCCCC,Potency,[1],inactive
same,Potency,[2],inactive
same,Potency,[3],inactive
same,Potency,[4],inactive
same,Potency,[5],inactive
CC=O,Potency,[1],inactive
same,Potency,[2],inactive
same,Potency,[3],inactive
same,Potency,[4],inactive
same,Potency,[5],inactive
CC(=O)c1ccccn1,Potency,[1],inactive
same,Potency,[2],inactive
same,Potency,[3],inactive
same,Potency,[4],inactive
same,Potency,[5],inactive
CCCCC(CC)CO (stereo unspecified),Potency,[1],inactive
same,Potency,[2],inactive
same,Potency,[3],inactive
same,Potency,[4],inactive
same,Potency,[5],inactive
CCNc1nc(N)nc(Cl)n1,Potency,[1],inactive
same,Potency,[2],inactive
same,Potency,[3],inactive
same,Potency,[4],inactive
same,Potency,[5],inactive
O=C(OCc1ccccc1)c1ccccc1O,Potency,[1],inactive
same,Potency,[2],inactive
same,Potency,[3],inactive
same,Potency,[4],inactive
same,Potency,[5],inactive
O=C1CCc2ccccc2O1,Potency,[1],inactive
same,Potency,[2],inactive
same,Potency,[3],inactive
same,Potency,[4],inactive
same,Potency,[5],inactive
CC(=O)N(O)CCCP(=O)(O)O,remaining parasite growth % (stronger effect = lower value),[6],13.5%
same,"activity, percent of control",[7],10.8%
same,"remaining proliferation (% of control), lower = more inhibition",[8],8.45%
same,"parasite growth, % of DMSO control",[9],13.6%
same,"parasite growth remaining, % of DMSO control (lower = more inhibition)",[10],18.6%
same,"parasite growth, % of control (lower = inhibition)",[11],18.1%
same,"growth, % of control",[12],13%
same,Potency,[2],inactive
same,Potency,[3],inactive
same,Potency,[4],inactive
same,Potency,[5],inactive
CCC(CC)[C@H](NC(C)=O)[C@@H]1[C@H](O)[C@@H](C(=O)O)C[C@@H]1N=C(N)N,"parasite growth, % of DMSO control",[9],81.5%
same,"parasite growth remaining, % of DMSO control (lower = more inhibition)",[10],98.5%
same,"parasite growth, % of control (lower = inhibition)",[11],112%
same,Potency,[2],inactive
same,Potency,[3],inactive
same,Potency,[4],inactive
same,Potency,[5],inactive
c1ccc(CSCc2ccccc2)cc1,Potency,[1],inactive
same,Potency,[2],inactive
same,Potency,[3],inactive
same,Potency,[4],inactive
same,Potency,[5],inactive
CCCCCC1CCC(=O)O1 (stereo unspecified),Potency,[1],inactive
same,Potency,[2],inactive
same,Potency,[3],inactive
same,Potency,[4],inactive
same,Potency,[5],inactive
COc1ccc(OC)cc1,Potency,[1],inactive
same,Potency,[2],inactive
same,Potency,[3],inactive
same,Potency,[4],inactive
same,Potency,[5],inactive
CCCCCCCCCCCCCc1ccccc1,Potency,[1],inactive
same,Potency,[2],inactive
same,Potency,[3],inactive
same,Potency,[4],inactive
same,Potency,[5],inactive
COc1cc(CNC(=O)CCCCC=CC(C)C)ccc1O,"parasite growth, % of DMSO control",[9],92.4%
same,"parasite growth remaining, % of DMSO control (lower = more inhibition)",[10],103%
same,"parasite growth, % of control (lower = inhibition)",[11],129%
same,"growth, % of control",[12],105%
same,Potency,[2],inactive
same,Potency,[3],inactive
same,Potency,[4],inactive
same,Potency,[5],inactive
CCCCCCCCCCCCCCC,Potency,[1],inactive
same,Potency,[2],inactive
same,Potency,[3],inactive
same,Potency,[4],inactive
same,Potency,[5],inactive
CCCCCCCCCCCCCCCCCC(N)=O,Potency,[1],inactive
same,Potency,[2],inactive
same,Potency,[3],inactive
same,Potency,[4],inactive
same,Potency,[5],inactive
